“And” between values parts separate entries of the source, which are not always exact repeats. Equal values may be shown once. Records with an inconclusive call do not appear. A structure can be active in one record and inactive in another. The source made the active and inactive calls. Unless noted, the call rests on the fitted dose curve; in most records, active means well fitted curve in the direction sought with a large enough effect in the repeat runs; inconclusive means weak or mixed curves; inactive means no such curve, though single readings can be large; an effect the other way counts as inactive or inconclusive.

Assay [1] is described as follows: qHTS assay to identify small molecule antagonists of the glucocorticoid receptor (GR) signaling pathway - cell viability counter screen (AID 720693). Further: nearly all actives have a fitted effect of over 55% in size. Further: potency means the concentration at half of the fitted maximal effect.
The nature of assay [2]: qHTS assay for identifying genotoxic compounds that show differential cytotoxicity against isogenic chicken DT40 cell lines with known DNA damage response pathways - wild type cell line (AID 743012). Further: nearly all actives have a fitted effect of over 60% in size. Further: potency means the concentration at half of the fitted maximal effect. The procedure, abridged: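 First, wild type DT40 cells were plated at 300 per well and equilibrated about 0.5 h at 37 C/5% CO2. Next, compounds in DMSO were added and exposure lasted 40 h. Finally, CellTiter-Glo was added for 30 min at room temperature and luminescence recorded.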
(In general: In qHTS, concentration-response curves come from the screen itself.)

The nature of assay [3]: qHTS assay for identifying genotoxic compounds that show differential cytotoxicity against isogenic chicken DT40 cell lines with known DNA damage response pathways - Rev3 mutant cell line (AID 743014). Further: nearly all actives have a fitted effect of over 55% in size. Further: potency means the concentration at half of the fitted maximal effect.
Assay [4] can be described thus: qHTS assay for identifying genotoxic compounds that show differential cytotoxicity against isogenic chicken DT40 cell lines with known DNA damage response pathways - Rad54/Ku70 mutant cell line (AID 743015). Further: nearly all actives have a fitted effect of over 60% in size. Further: potency means the concentration at half of the fitted maximal effect.
Assay [5] is described as follows: qHTS assay to identify small molecule antagonists of the androgen receptor (AR) signaling pathway - cell viability counter screen (AID 743033; further: nearly all actives have a fitted effect of over 45% in size; further: potency means the concentration at half of the fitted maximal effect).
Assay [6] in a line: qHTS assay to identify small molecule antagonists of the androgen receptor (AR) signaling pathway using the MDA cell line - cell viability counter screen (AID 743041; further: nearly all actives have a fitted effect of over 45% in size; further: potency means the concentration at half of the fitted maximal effect). The procedure, abridged: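 MDA-kb2 AR-luc cells (MMTV-luciferase, AR/GR responsive) treated with compounds plus R1881 agonist for 16 h at 37C. CellTiter-Fluor added at 15.5 h; fluorescence read after 30 min in the same wells.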

Assay [7] can be described thus: qHTS assay to identify small molecule antagonists of the thyroid receptor (TR) signaling pathway - cell viability counter screen (AID 743064). Further: nearly all actives have a fitted effect of over 50% in size. Further: potency means the concentration at half of the fitted maximal effect. In outline: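 In-well cytotoxicity read by CellTiter-Fluor (30 min, 37 C) following 23.5 h exposure of GH3 cells bearing a TRE-luciferase sensor. Compounds were added alongside 1 nM (final) T3 to drive TR transactivation.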

Assay [8] is described as follows: qHTS assay to identify small molecule antagonists of the thyroid receptor (TR) signaling pathway (AID 743065). Further: nearly all actives have a fitted effect of over 55% in size. Further: potency means the concentration at half of the fitted maximal effect. The procedure, abridged: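 GH3.TRE-Luc rat pituitary cells (two TREs driving luciferase) were dosed with compound, then stimulated with 1 nM T3 (final) for 23.5 h at 37 C. ONE-Glo luminescence was the read-out, with CellTiter-Fluor fluorescence as the cytotoxicity counter-screen.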

In assay [9] the test system is thyroid hormone receptor (rat, GH3 cells). In words: qHTS assay to identify small molecule agonists of the thyroid receptor (TR) signaling pathway (AID 743066; calls by dose curve).
Assay [10] addresses Estrogen receptor (Homo sapiens) (UniProt P03372). In words: qHTS assay to identify small molecule antagonists of the estrogen receptor alpha (ER-alpha) signaling pathway (AID 743069; active means well fitted curve in the direction sought with a large enough effect in the signal ratio in the repeat runs, not every such curve was filed as active; the % refers to the signal ratio). In outline: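 HEK293 ER-alpha-UAS-bla GripTite cells, held overnight in 2% charcoal-stripped FBS, 5,000 cells/well, preincubated 4 h, then compound plus 17beta-estradiol for 18 h at 37C. Beta-lactamase read by LiveBLAzer B/G FRET substrate, 2 h at room temperature.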

The nature of assay [11]: qHTS assay to identify small molecule antagonists of the estrogen receptor alpha (ER-alpha) signaling pathway - cell viability counter screen (AID 743074; calls by dose curve;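 further: HEK293 cells carrying ER-alpha-UAS-bla reporter stimulated with 17beta-estradiol; nearly all actives have a fitted effect of over 45% in size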; further: potency means the concentration at half of the fitted maximal effect).
The target in assay [12] is Estrogen receptor (Homo sapiens) (UniProt P03372). In words: qHTS assay to identify small molecule agonists of the estrogen receptor alpha (ER-alpha) signaling pathway (AID 743075; calls by dose curve).
Assay [13] has the same target. In words: qHTS assay to identify small molecule agonists of the estrogen receptor alpha (ER-alpha) signaling pathway using the BG1 cell line (AID 743079). Further: nearly all actives have a fitted effect of over 20% in size. Further: potency means the concentration at half of the fitted maximal effect.
Assay [14] in a line: qHTS assay to identify small molecule antagonists of the estrogen receptor alpha (ER-alpha) signaling pathway using the BG1 cell line (AID 743080; calls by dose curve;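 further: BG1 cells stimulated with 17beta-estradiol alongside compound; series mostly up to about 70 µM; nearly all actives have a fitted effect of over 25% in size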). The procedure, abridged: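 BG1-Luc-4E2 cells (endogenous full-length ER-alpha, 4xERE luciferase) hormone-starved 5 days in charcoal-stripped FBS, plated 4,000/well for 24 h, then compound plus 17beta-estradiol for 21.5 h at 37 C; ONE-Glo luminescence read.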

The nature of assay [15]: qHTS assay to identify small molecule antagonists of the estrogen receptor alpha (ER-alpha) signaling pathway using the BG1 cell line - cell viability counter screen (AID 743081).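 Further: compound given together with 17beta-estradiol as the ER stimulus; nearly all actives have a fitted effect of over 45% in size.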 Further: potency means the concentration at half of the fitted maximal effect.
In another assay the target is Aromatase (Homo sapiens) (UniProt P11511). In words: qHTS assay to identify aromatase inhibitors (AID 743083). Further: nearly all actives have a fitted effect of over 55% in size. Further: potency means the concentration at half of the fitted maximal effect.
Assay [16] deals with Androgen receptor (Homo sapiens) (UniProt P10275). In words: qHTS assay to identify small molecule agonists of the androgen receptor (AR) signaling pathway using the MDA cell line (AID 743040; further: nearly all actives have a fitted effect of over 20% in size; further: potency means the concentration at half of the fitted maximal effect). The procedure, abridged:
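MDA-kb2 breast carcinoma cells carrying MMTV-luciferase (responsive to AR and GR), plated 5 h then treated 16 h with compounds at 37C, 0% CO2. Read-out was ONE-Glo luminescence after 30 min at room temperature.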

For assay [17] the target is unchanged. In words: qHTS assay to identify small molecule antagonists of the androgen receptor (AR) signaling pathway using the MDA cell line (AID 743042; further: nearly all actives have a fitted effect of over 55% in size; further: potency means the concentration at half of the fitted maximal effect). In outline: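 MDA-kb2 breast carcinoma cells carrying MMTV-luciferase (AR/GR responsive) were co-treated with compounds and the agonist R1881 for 16 h at 37C. Inhibition read as ONE-Glo luminescence; CellTiter-Fluor fluorescence measured in parallel for cytotoxicity.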

The target is the same in assay [18]. In words: qHTS assay to identify small molecule agonists of the androgen receptor (AR) signaling pathway (AID 743036; active means well fitted activation curve with a large enough effect in the signal ratio in the repeat runs, with a control signal flat, not every such curve was filed as active; the % refers to the signal ratio). The procedure, abridged:
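Activation was read as beta-lactamase FRET signal from LiveBLAzer B/G substrate, added for 2 h at room temperature. Before that, GeneBLAzer AR-UAS-bla GripTite (HEK293) cells had 16 h compound exposure at 37C.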

The target is the same in assay [19]. In words: qHTS assay to identify small molecule antagonists of the androgen receptor (AR) signaling pathway (AID 743035; active means well fitted inhibition curve with a large enough effect in the signal ratio in the repeat runs, not every such curve was filed as active; the % refers to the signal ratio). In outline:
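Beta-lactamase FRET read (2 h RT incubation with LiveBLAzer B/G) following 16 h of compound plus R1881 treatment of AR-UAS-bla HEK293 cells, which had been pre-incubated 4 h at 37C.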

Sequence of Estrogen receptor (Homo sapiens) (P03372 whole entry, looked up): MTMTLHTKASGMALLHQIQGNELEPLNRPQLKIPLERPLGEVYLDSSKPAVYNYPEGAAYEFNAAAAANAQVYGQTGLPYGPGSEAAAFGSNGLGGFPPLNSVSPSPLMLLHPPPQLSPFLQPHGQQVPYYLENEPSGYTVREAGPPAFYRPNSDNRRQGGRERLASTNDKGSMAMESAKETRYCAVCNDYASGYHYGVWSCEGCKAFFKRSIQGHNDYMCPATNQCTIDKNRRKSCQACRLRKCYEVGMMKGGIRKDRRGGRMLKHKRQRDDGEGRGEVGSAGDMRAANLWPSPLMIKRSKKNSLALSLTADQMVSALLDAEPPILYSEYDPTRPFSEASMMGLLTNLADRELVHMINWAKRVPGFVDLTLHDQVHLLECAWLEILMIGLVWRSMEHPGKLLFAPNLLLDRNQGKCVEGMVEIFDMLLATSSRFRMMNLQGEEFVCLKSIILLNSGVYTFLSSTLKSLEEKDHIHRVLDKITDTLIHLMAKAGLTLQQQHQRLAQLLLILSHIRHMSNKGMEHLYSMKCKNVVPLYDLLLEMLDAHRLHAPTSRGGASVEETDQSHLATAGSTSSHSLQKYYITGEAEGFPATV
Sequence of Aromatase (Homo sapiens) (P11511 whole entry, looked up): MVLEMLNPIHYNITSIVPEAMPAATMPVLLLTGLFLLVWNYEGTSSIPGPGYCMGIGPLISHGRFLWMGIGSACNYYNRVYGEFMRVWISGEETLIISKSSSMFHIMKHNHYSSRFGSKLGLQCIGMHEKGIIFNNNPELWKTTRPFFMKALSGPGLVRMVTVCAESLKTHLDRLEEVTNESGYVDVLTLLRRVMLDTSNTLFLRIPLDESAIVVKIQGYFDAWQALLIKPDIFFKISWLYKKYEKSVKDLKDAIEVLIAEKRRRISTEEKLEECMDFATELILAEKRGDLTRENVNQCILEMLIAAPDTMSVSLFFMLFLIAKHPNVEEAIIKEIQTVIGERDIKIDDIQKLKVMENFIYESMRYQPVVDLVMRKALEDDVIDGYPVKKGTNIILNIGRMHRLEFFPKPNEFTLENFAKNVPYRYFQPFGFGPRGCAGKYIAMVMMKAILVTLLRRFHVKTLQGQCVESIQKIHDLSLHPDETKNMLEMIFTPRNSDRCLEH
Sequence of Androgen receptor (Homo sapiens) (P10275 whole entry, looked up): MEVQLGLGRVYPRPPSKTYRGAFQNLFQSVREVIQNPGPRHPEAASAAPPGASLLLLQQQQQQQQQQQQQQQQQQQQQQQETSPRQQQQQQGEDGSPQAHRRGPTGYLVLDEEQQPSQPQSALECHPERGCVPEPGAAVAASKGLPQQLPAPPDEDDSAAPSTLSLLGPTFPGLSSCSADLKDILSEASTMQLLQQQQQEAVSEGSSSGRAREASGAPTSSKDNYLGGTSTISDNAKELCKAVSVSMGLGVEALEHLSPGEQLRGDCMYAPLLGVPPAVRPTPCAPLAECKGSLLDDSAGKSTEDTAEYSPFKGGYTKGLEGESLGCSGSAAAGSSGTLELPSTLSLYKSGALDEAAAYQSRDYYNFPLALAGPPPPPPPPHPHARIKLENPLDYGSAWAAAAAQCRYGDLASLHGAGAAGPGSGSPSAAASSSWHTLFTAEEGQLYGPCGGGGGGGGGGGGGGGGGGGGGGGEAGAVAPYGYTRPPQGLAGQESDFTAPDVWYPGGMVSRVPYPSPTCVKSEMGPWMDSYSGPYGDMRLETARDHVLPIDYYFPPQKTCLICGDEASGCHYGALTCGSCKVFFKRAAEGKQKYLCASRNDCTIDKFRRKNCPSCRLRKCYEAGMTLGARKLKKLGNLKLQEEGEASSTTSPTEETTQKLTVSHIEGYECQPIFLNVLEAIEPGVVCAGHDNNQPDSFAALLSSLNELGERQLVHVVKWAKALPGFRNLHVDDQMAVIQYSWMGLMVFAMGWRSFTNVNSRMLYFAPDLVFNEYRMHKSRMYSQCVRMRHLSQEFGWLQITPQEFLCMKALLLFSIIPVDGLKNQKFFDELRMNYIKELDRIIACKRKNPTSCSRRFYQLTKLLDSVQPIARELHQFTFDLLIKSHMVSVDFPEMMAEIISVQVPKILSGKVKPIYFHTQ

Regarding `N=C(N)n1cccn1`, the Potency entry in [1], in [2], in assay [3], in assay [4], in assay [5] and in [6] was “inactive” in each case. Besides, the Potency entry in assay [7], in [8], in [9], in [10], in [11] and in assay [12] was “inactive” throughout. The Potency result (in assay [13]; in assay [14]; in assay [15]; in the assay with Aromatase (Homo sapiens)) was “inactive” throughout.
`O=C1c2ccccc2-c2n[nH]c3cccc1c23`: the Potency entry in assay [1], in [5], in assay [16], in assay [17], in [9] and in [11] was “inactive” each time. Besides, the Potency entry (in assay [13]; with Aromatase (Homo sapiens)) was “inactive” each time. The Potency in assay [2] was 9.44 µM (active); in assay [3], 11.9 µM (active); in [4] it was 9.44 µM (active); in assay [8], 11.9 µM (active).
`O=C(CCCCCCCCc1cccnc1)N1CCC(C=C(c2ccccc2)c2ccccc2)CC1`: the Potency is 34.7 µM (active) in [1]; 48.6 µM (active) in [2]; 24.3 µM (active) in [3]; 24.3 µM (active) in assay [4]; 27.3 µM (active) in assay [7]; 43.6 µM (active) in [11]. The Potency result in [5], in assay [18], in assay [16], in assay [6] and in [17] was “inactive” in each case.
`Cc1cc(C(=O)NCCc2ccc(S(=O)(=O)NC(=O)NN3CCCCCC3)cc2)no1`: the Potency result in assay [1], in [2], in [3], in assay [4], in assay [5] and in assay [19] was “inactive” in each case. The Potency result in assay [18], in assay [16], in assay [6], in [17], in [7] and in assay [8] was “inactive” each time. In addition, the Potency result (in [9]; in [11]; in [15]; with Aromatase (Homo sapiens)) was “inactive” in each case.
In the case of `O=C1C2CC3CC1CC(O)(C3)C2`, the Potency result in [1], in [2], in assay [3], in assay [4], in assay [5] and in assay [18] was “inactive” throughout. In addition, the Potency entry in assay [16], in assay [6], in assay [17], in assay [7], in assay [8] and in assay [9] was “inactive” throughout. The Potency entry in [10], in assay [11], in assay [12], in assay [13], in [14] and in [15] was “inactive” each time. The Potency result in the assay with Aromatase (Homo sapiens) was “inactive”.
With `C/C(=C(/CCO)SSCC1CCCO1)N(C=O)Cc1cnc(C)nc1N` (stereo unspecified), the Potency result in assay [1], in assay [5], in assay [6], in assay [7], in assay [8] and in [9] was “inactive” throughout. The Potency entry in assay [10], in assay [11], in assay [12], in assay [13], in assay [14] and in [15] was “inactive” each time. Also, the Potency in assay [2] is 23.7 µM (active) and 11.9 µM (active); in [3] it was 23.7 µM (active); in assay [4], 26.6 µM (active); in the assay with Aromatase (Homo sapiens), “inactive and 29.8 µM (active)”.
Consider `CCN1CCCC1CNC(=O)c1cc(S(=O)(=O)CC)ccc1OC` (stereo unspecified), for which the Potency result in [1], in assay [2], in assay [3], in assay [4], in assay [5] and in assay [19] was “inactive” in each case. Besides, the Potency entry in [18], in assay [16], in [6], in assay [17], in assay [7] and in [8] was “inactive” each time. In addition, the Potency result (in assay [9]; in assay [11]; in [15]; with Aromatase (Homo sapiens)) was “inactive” in each case.
Take `Nc1c(CC(=O)O)cccc1C(=O)c1ccccc1`: the Potency entry in [1], in assay [2], in assay [3], in assay [4], in [5] and in assay [16] was “inactive” in each case. The Potency result in [6], in assay [17], in [8], in assay [9], in assay [10] and in assay [11] was “inactive” throughout. Further, the Potency result (in assay [12]; in [14]; in assay [15]; with Aromatase (Homo sapiens)) was “inactive” throughout. For the same compound, in [13], the Potency entry is “inactive and 10.6 µM (active)”.
Consider `CC[C@@H](C(=O)[C@@H](C)[C@@H](O)[C@H](C)CCc1ccc(C)c(O)c1C(=O)O)[C@H]1O[C@](CC)([C@H]2CC[C@](O)(CC)[C@H](C)O2)C[C@@H]1C`, for which the Potency was 23.9 µM (active) in [1]; 5.96 µM (active) in [2]; 4.73 µM (active) in assay [3]; 6.68 µM (active) in assay [4]; 6.74 µM (active) in assay [5]; 1.88 µM (active) in assay [16]. Also, the Potency in [6] was 11.1 µM (active); in [7], 3.35 µM (active); in assay [8] it was 1.33 µM (active); in assay [11], 19 µM (active). The Potency entry (in assay [17]; in assay [9]; in [12]; in assay [13]; in the assay with Aromatase (Homo sapiens)) was “inactive” throughout.
For the compound `COc1cc(/C=C/C(=O)CC(=O)/C=C/c2ccc(O)c(OC)c2)ccc1O`, the Potency entry in assay [1], in [16], in assay [6], in assay [9], in [12] and in [14] was “inactive” in each case. Besides, the Potency in [2] is 8.41 µM (active) and 21.1 µM (active) and 17.3 µM (active); in assay [3], 11.9 µM (active) and 12.3 µM (active); in [4] it was 10.6 µM (active) and 26.6 µM (active) and 10.9 µM (active); in [5], “inactive and 43.9 µM (active)”; in assay [17] it was 26.6 µM (active) and inactive and 13.8 µM (active); in assay [8], 23.7 µM (active) and 17.3 µM (active). Besides, the Potency entry in assay [11] is “inactive and 49.3 µM (active)”; in [13], 23.7 µM (active) and inactive; in [15], “inactive and 54.8 µM (active)”; in the assay with Aromatase (Homo sapiens), “inactive and 48.9 µM (active)”.
In the case of `CC(=O)OCC1=C(C(=O)O)N2C(=O)[C@@H](NC(=O)Cc3ccccc3)[C@H]2SC1`, the Potency entry in assay [1], in assay [2], in assay [3], in [4], in [5] and in assay [18] was “inactive” in each case. Moreover, the Potency entry in assay [16], in [6], in assay [17], in [7], in assay [8] and in [9] was “inactive” throughout. Further, the Potency result (in assay [11]; in assay [15]; with Aromatase (Homo sapiens)) was “inactive” in each case.
With `CN(C)CCOc1ccc(/C(=C(/CCCl)c2ccccc2)c2ccccc2)cc1`, the Potency result in [1], in [6], in assay [9] and in assay [15] was “inactive” each time. Also, the Potency in [2] was 11.9 µM (active) and 5.1 µM (active); in assay [3], 2.66 µM (active) and 1.44 µM (active); in assay [4], 9.44 µM (active) and 2.03 µM (active); in assay [5] it was 16.3 µM (active); in assay [17], “inactive and 57.2 µM (active)”; in assay [7], 10.6 µM (active) and 10.2 µM (active). Besides, the Potency was 11.9 µM (active) and 8.09 µM (active) in assay [8]; 21.1 µM (active) and 6.42 µM (active) with Aromatase (Homo sapiens).

Values taken from PubChem BioAssay (Tox21).
